Most compounds without a hit are left out; they make up all but 2.1% or so of the library.
YB-1 expr inh: inhibitors of YB-1 gene expression, primary screen, cell-based, fluorescence. U2OS, qRT-PCR YB-1 vs CDIP delta delta Cp, 16 h; active compounds read high; zero = DMSO, each unit about twofold. delta delta Cp (YB-1 minus CDIP) (concentration not given with the values). hit rate 0.37% among 30,000. AID 434959, 2010;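 active = delta delta Cp rounded down to an integer at or above 3, about 3 SD of DMSO wells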;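 note: higher means less YB-1 transcript or more CDIP transcript relative to DMSO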
U2OS ROS induce: ROS inducers in U2OS cancer cells, primary screen, cell-based, H2DCF-DA fluorescence | U2OS ROS induction | ROS induction (% of piperlongumine), % at 10 µM | hit rate 2% among 46,000; in the data active = ROS induction above about 79%, passing the limit was not always enough
A number is an active result; i = inactive; nt = not tested or not shown.

SMILES	YB-1 expr inh	U2OS ROS induce
Cc1ccc(S(=O)(=O)/N=C(\Nc2cc(C)on2)c2ccccc2)cc1	nt	i
C=CCNC(=O)[C@H]1[C@@H]2C(=O)O[C@@H](c3ccccc3)[C@@H](c3ccccc3)N2[C@@H](c2ccc(O)cc2)[C@]12C(=O)N(C(=O)OCCOC)c1ccc(C#CCC(C(=O)OC)C(=O)OC)cc12	i	i
COc1ccccc1NC(=O)C12CC3CC(CC(C3)C1)C2	nt	i
O=C(CSCc1ccccc1)Nc1ccccc1C(=O)NCc1ccccc1	nt	i
Cc1cc(S(=O)(=O)NCCN2CCOCC2)c(C)cc1Cl	nt	i
C[C@@H]1CN([C@H](C)CO)C(=O)c2cccc(NC(=O)Nc3ccc(F)cc3)c2O[C@H]1CN(C)Cc1ccc2c(c1)OCO2	i	86.7
COc1ccc(NC(=O)CC2C(=O)NCCN2C(=O)c2ccc(C(C)(C)C)cc2)cc1 (stereo unspecified)	nt	i
Cc1ccc(S[C@]2(C(=O)NC(C)C)CC(=O)N(C(C)C)[C@@H]2c2ccc(CO)cc2I)cc1	i	176
CCCNC(=O)[C@@]1(Sc2ccc(C)cc2)CC(=O)N(C2CCCCC2)[C@@H]1c1ccc(CO)cc1I	i	162
N#CSCC(=O)C12CC3CC(CC(C3)C1)C2	i	i
C[C@@H]1CN([C@@H](C)CO)C(=O)c2cccc(NS(=O)(=O)c3cn(C)cn3)c2O[C@H]1CN(C)Cc1ccc2c(c1)OCO2	i	85.9
C[C@@H]1CCCCO[C@H](CN(C)C(=O)c2ccncc2)[C@@H](C)CN([C@H](C)CO)C(=O)c2cc(NS(=O)(=O)c3ccc(F)cc3)ccc2O1	i	i
Cn1nnc(N2C(=O)C(=O)C(C(=O)c3ccco3)C2c2ccccc2)n1 (stereo unspecified)	nt	i
N/C(=N\O)c1ccc(Cl)cc1	i	i
CN(C(=O)CSc1nc(N)c2c3c(sc2n1)CSC(C)(C)C3)c1ccccc1	nt	122.1
CC(C)NC(=O)N(C)C[C@H]1Oc2c(NC(=O)Nc3ccc4c(c3)OCO4)cccc2C(=O)N([C@@H](C)CO)C[C@H]1C	i	90.1
CC1(C)Cc2nc(-c3ccccc3)nc(SCC(=O)Nc3ccc(Br)cc3)c2CO1	nt	113
COc1ccc(CCN(Cc2ccccn2)S(=O)(=O)c2ccc(C(C)(C)C)cc2)cc1OC	nt	i
Cc1c(C#N)c(Sc2n[nH]c(=O)n2C2CCCCC2)nc2ccccc12	i	i
CC1CCCC(NC(=O)C2CCC(Cn3c(=O)[nH]c4ccccc4c3=O)CC2)C1C (stereo unspecified)	nt	i
Cc1ccc(S(=O)(=O)NC2c3cccc4cccc(c34)C2Sc2nnnn2-c2ccccc2)cc1 (stereo unspecified)	nt	i
CC(C)(C)S(=O)(=O)c1ccc(-c2ccccc2)cc1	nt	i
Cc1c(C)c(C)c(CSc2ccccc2N)c(C)c1C	i	i
COc1ccccc1/C=C/C(=O)Nc1sc2c(c1C(N)=O)CCC2	nt	i
CCN1C(=O)/C(=C\c2ccsc2)SC1=S	nt	i
SMILES	YB-1 expr inh	U2OS ROS induce
C[C@H](CO)N1C[C@H](C)[C@H](CN(C)C(=O)Nc2ccc3c(c2)OCO3)Oc2c(NS(=O)(=O)c3ccccc3)cccc2C1=O	i	99.7
N#Cc1c(NC(=O)CSc2nc(-c3ccccc3)cc(C(F)(F)F)n2)sc2c1CCCCC2	nt	i
CC(C)c1ccc(S(=O)(=O)N2CCOCC2)cc1	nt	i
CCOC(=O)C1=C(C)N(C)C(=O)N(C)C1c1ccccc1 (stereo unspecified)	i	i
CC(C)Cc1ccc(C(C)C(=O)NC(C)Cc2c[nH]c3ccccc23)cc1 (stereo unspecified)	nt	i
C[C@H]1CN([C@@H](C)CO)C(=O)c2cccc(NC(=O)Nc3ccc4c(c3)OCO4)c2O[C@@H]1CN(C)Cc1ccc(C(F)(F)F)cc1	i	i
Cc1cc(C(=O)Nc2cccc3c2O[C@@H](CN(C)Cc2ccc(Oc4ccccc4)cc2)[C@@H](C)CN([C@@H](C)CO)C3=O)n(C)n1	i	i
Cc1ccc(S[C@]2(C(=O)NC3CC3)CC(=O)N(C3CCCCC3)[C@@H]2c2ccc(CO)cc2I)cc1	i	i
O=C(CSc1ccc(F)cc1Cl)C12CC3CC(CC(C3)C1)C2	7.18	i
Fc1cnc(Nc2cccc(Br)c2)nc1Nc1cccc(Br)c1	nt	i
Cc1nn(CCCC(=O)O)c(=O)c2c1sc1ccccc12	nt	i
NC(=O)CSc1ncnc2c1nnn2Cc1ccc(F)cc1	nt	135
O=C(Cn1c(=O)oc2cc(S(=O)(=O)NCc3ccccc3)ccc21)N1CCOCC1	nt	i
C[C@@H]1CN([C@@H](C)CO)C(=O)c2cccc(NC(=O)Nc3ccc4c(c3)OCO4)c2O[C@@H]1CN(C)Cc1ccc(C(=O)Nc2ccccc2N)cc1	i	i
Cc1ccc(SC(=O)c2c(C)noc2-c2cc(C)on2)cc1	nt	108.6
COc1ccc(CCNC(=O)[C@@]2(Sc3ccc(C)cc3)CC(=O)N(C3CCCCC3)[C@@H]2c2ccc(CO)cc2I)cc1	i	160
C[C@H]1CN([C@@H](C)CO)C(=O)Cc2cc(N(C)C)ccc2O[C@@H]1CN(C)Cc1ccc(C(=O)O)cc1	i	113
O=C(O)CSc1c2c(nc3cc(C(=O)NC4CCCCCC4)ccc13)CCC2	nt	i
O=C(Cn1c2c(c(-c3ccccc3)cc1=O)CCCC2)NCc1ccc(Cl)cc1	nt	i
C=CCNC(=O)[C@@H]1[C@H]2C(=O)O[C@H](c3ccccc3)[C@H](c3ccccc3)N2[C@H](c2ccccc2OCCO)[C@@]12C(=O)N(C(=O)OCCOC)c1ccc(C#CC3(O)CCCCCC3)cc12	i	98
CC(=O)c1ccc(NC(=O)CSc2ncnc3c2sc2nc4c(cc23)COC(C)(C)C4)cc1	nt	i
Nc1nc2c(-c3ccccc3)c(C(F)(F)F)sc2s1	nt	i
Cc1ccc(CSc2nnc(-n3c(=O)c(C#N)cc4c(=O)n5ccccc5nc43)s2)cc1	nt	189
COc1ccc(NC(=O)Nc2cccc3c2O[C@H](CN(C)C(=O)Nc2c(C)noc2C)[C@H](C)CN([C@H](C)CO)C3=O)cc1	5.9	i
COc1ccc(NC(=O)Cc2nc(-c3ccc([N+](=O)[O-])cc3)cs2)cc1	nt	94
SMILES	YB-1 expr inh	U2OS ROS induce
C[C@H]1CN([C@@H](C)CO)C(=O)c2cc(NC(=O)CCC(F)(F)F)ccc2O[C@@H]1CN(C)Cc1ccc(-c2ccccc2)cc1	i	82
Cc1ccccc1NC(=O)Nc1ccc(OCc2ccccc2)cc1	nt	i
CC1(C)CC(=O)C2=C(C1)Nc1ccccc1N(C(=O)c1ccccc1)C2c1ccccc1 (stereo unspecified)	nt	i
COc1ccc(NC(=O)N(C)C[C@H]2Oc3ccc(NC(=O)C4CC4)cc3CC(=O)N([C@H](C)CO)C[C@H]2C)cc1	i	i
Nn1c(Cc2ccccc2)nc2sc3c(c2c1=O)CCCC3	nt	i
Cc1ccc(NS(=O)(=O)c2cc(C(=O)Nc3ccccc3C(=O)N3CCCC3)ccc2Cl)cc1C	nt	i

Source: PubChem (Broad Institute)
